Assay outcomes deposited in PubChem by Johns Hopkins Ion Channel Center.
This is a sample that favours compounds with a hit; in the whole collection about 2.4% have one here.
TMEM16A act: TMEM16A chloride channel activators or potentiators, primary screen, cell-based, HTS. Anoctamin-1 (Mus musculus), Q8BHY3. HEK293 TMEM16A/YFP-H148Q/I152L, iodide quench fluorescence; hits give low values. B-score at 10 µM. 0.3% of 340,000 active. AID 623877, 2012;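 active = fluorescence-ratio B-score plate-corrected deviation score at least 3 library SD below zero, with starting fluorescence score within 5 deviations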;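 note: channel opened by trigger with iodide after compound preincubation; score built on the fluorescence ratio of max minus min over baseline; more negative score means more quench and so TMEM16A activation or potentiation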
CHT block: inhibitors of human choline transporter CHT. B-score at 10 µM. CHT-expressing cells, membrane potential dye, choline response; hits give low values. High affinity choline transporter 1 (Homo sapiens), Q9GZV3. 0.86% of 310,000 active. AID 488975, 2010;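 active = B-score over 3 SD under the library average, and starting fluorescence ratio not unusually high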;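 note: choline stimulus applied at its EC90 after an EC20 pre-addition; B-score computed on integrated fluorescence ratio after choline addition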
Target sequence (Q9GZV3 whole entry, looked up): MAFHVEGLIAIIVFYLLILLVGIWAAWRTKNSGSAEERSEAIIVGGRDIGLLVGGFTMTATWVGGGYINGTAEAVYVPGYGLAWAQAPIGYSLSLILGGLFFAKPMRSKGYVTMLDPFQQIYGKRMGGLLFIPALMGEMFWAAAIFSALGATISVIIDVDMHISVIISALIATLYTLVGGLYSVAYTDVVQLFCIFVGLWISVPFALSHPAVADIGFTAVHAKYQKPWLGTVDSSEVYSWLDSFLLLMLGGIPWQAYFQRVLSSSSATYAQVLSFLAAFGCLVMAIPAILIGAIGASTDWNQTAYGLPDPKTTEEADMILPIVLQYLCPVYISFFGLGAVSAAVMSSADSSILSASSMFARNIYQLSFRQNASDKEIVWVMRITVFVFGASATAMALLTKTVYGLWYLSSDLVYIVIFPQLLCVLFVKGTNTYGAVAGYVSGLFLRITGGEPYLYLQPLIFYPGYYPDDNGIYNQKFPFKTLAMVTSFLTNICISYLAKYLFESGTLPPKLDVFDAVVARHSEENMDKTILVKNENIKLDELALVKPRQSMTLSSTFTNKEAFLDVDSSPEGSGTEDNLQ
CHT allo act: CHT positive allosteric modulators, primary screen, cell-based, membrane potential dye, choline EC20. CHT-expressing cells; hits give high values; LV-AA mutant CHT in HEK293 cells. B-score at 10 µM. 0.49% of 310,000 active. AID 488977, 2010;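 active = initial fluorescence not abnormally high and integrated response B-score, plate-corrected, over 3 SD above library mean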
ANO1 block: TMEM16A chloride channel inhibitors, primary screen, cell-based, HTS; Anoctamin-1 (Mus musculus), Q8BHY3; HEK293 TMEM16A/YFP iodide influx fluorescence, ionomycin; normalized B-score (activity score, 25-100; higher = stronger inhibition) at 10 µM; 1.2% of 310,000 active; AID 588511, 2011;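 active = ratio plate-corrected score three or more library SD toward inhibition, starting fluorescence score within five deviations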;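 note: score derived from kinetic fluorescence span divided by baseline fluorescence per well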
CHT block conf: CHT inhibitors, confirmation, cell-based, membrane potential dye, duplicate; CHT activity remaining % of control (hits give low values), % at 10 µM; CHT-expressing cells, choline membrane potential dye; LV-to-AA substituted CHT, HEK293 cells; 70% of 2,400 active; shares compounds with CHT block; AID 493221, 2011;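 active = choline transporter activity left, mean of duplicates at 10 µM, below buffer-only control mean minus 3 SD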;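 note: depolarization triggered by choline at its EC90 following an EC20 pre-addition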
HEK293 MPD ctr: membrane potential effects in parental HEK293, counter-screen for CHT inhibitor project, cell-based, membrane potential dye; shares compounds with CHT block; choline response; active = decrease or increase beyond buffer ±3SD; membrane potential ratio readout (active if shifted either direction beyond buffer ±3SD; no single direction) at 10 µM; 4% of 2,400 active;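 note: parental cells lack the transporter so any hit is non-specific; ratio is peak minus trough fluorescence over baseline after EC90 choline challenge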
A number is an active result; n = inactive; x = no result shown.

SMILES	TMEM16A act	CHT block	CHT allo act	ANO1 block	CHT block conf	HEK293 MPD ctr
COc1ccc(C(=O)NCC(=O)OCc2ccc(F)cc2)cc1	n	n	n	n	x	x
O=[N+]([O-])c1ccc(Nc2ccccc2)c2nonc12	n	-6	n	n	47%	n
CCOC(=O)c1c(C)oc2ccc(O)c(CN3CCCCC3)c12	n	n	n	n	x	x
c1cncc(-c2nc(N3CCOCC3)c3c4c(sc3n2)CCC4)c1	n	n	n	n	x	x
COc1ccccc1Nc1ncnc2ccc(C)cc12	n	-5.4	n	n	61%	n
NC(=O)c1c(NC(=O)CN2C(=O)NC(Cc3ccccc3)C2=O)sc2c1CCC2 (stereo not given)	n	-6.3	n	n	62%	n
CC1Cc2ccccc2N1C(=O)COC(=O)c1ccc(O)cc1 (stereo not given)	n	-5.5	n	n	52%	n
Cc1ccc2c(C)c(C(=O)NCc3ccc(S(N)(=O)=O)cc3)oc2c1	n	n	n	n	x	x
Cc1ccc(C(=O)CSc2nnc(-c3ccco3)n2C)cc1	n	-5.4	n	n	69%	n
CCn1cc(C(=O)NCCCN2CC(C)CC(C)C2)c(=O)c2cc(S(=O)(=O)N(C)C3CCCCC3)ccc21 (stereo not given)	n	-5	n	n	45%	2.9
CCOc1ccc2c(c1)C(c1ccccc1)=NNC(c1ccccc1)=N2	n	n	n	n	x	x
O=c1c2ccccc2[nH]c(=S)n1CCN1CCCC1	n	-7	n	n	21%	n
Cc1ccc(C)c(Cn2nnc3c(=O)[nH]c(C4CCCN(S(=O)(=O)Cc5ccccc5)C4)nc32)c1 (stereo not given)	n	n	n	n	x	x
CCOC(=O)C(C)Sc1nnc(-c2ccccc2O)n1-c1ccc(C)cc1 (stereo not given)	n	n	n	n	x	x
Cc1c(C#N)c(NC(=O)CCl)n(Cc2ccccc2)c1C	n	n	n	n	x	x
CSCC[C@H](NC(=O)C1CCN(S(=O)(=O)c2ccccc2)CC1)C(=O)NC1CC1	n	n	n	n	x	x
CC1CCC2(CC1)NC(=O)N(CC(=O)N1CCN(C(=O)c3cccs3)CC1)C2=O (stereo not given)	n	x	x	x	x	x
CCOc1cc(C(=O)NC2CCCCCCC2)cc(OCC)c1OCC	n	n	n	n	x	x
CCOc1ccc(N/C(SCc2cccc([N+](=O)[O-])c2)=C(/C#N)C(N)=O)cc1	n	n	n	n	x	x
CC1=NN(C(=O)c2ccc(Cn3nc(C)c([N+](=O)[O-])c3C)cc2)C(O)(C(F)(F)F)C1 (stereo not given)	n	n	n	n	x	x
COc1ccc(C(=O)NCc2cnn(C)c2C)cc1OC1CCN(C(C)C)CC1	n	-11	n	n	12%	n
COc1ccc(C(=O)NNC(=S)NC(=O)c2ccco2)cc1	n	n	n	n	x	x
CCN(CC)CCNC(=O)c1ccc2c(c1NCCO)C(=O)c1ccccc1C2=O	x	n	n	n	x	x
O=[N+]([O-])c1ccc(SCCc2ccccn2)cc1	n	-6.5	n	n	53%	n
CC(C)n1c(O)c(N=NC(=O)Cc2csc(N3CCOCC3)n2)c2ccccc21	n	-9.4	n	n	24%	n
SMILES	TMEM16A act	CHT block	CHT allo act	ANO1 block	CHT block conf	HEK293 MPD ctr
COc1cccc(-n2c([S-])c(C(=O)Nc3ccc(C(F)(F)F)cc3)[n+]3ccccc23)c1	x	n	n	n	x	x
Cc1ccc2c(COC(=O)c3c(C)noc3C)cc(=O)oc2c1	n	-5.9	n	n	n	n
CC1CCN(C(=O)CCCOc2cc(=O)n(C)c3ccccc23)CC1	n	-5.9	n	n	69%	n
COc1ccc(C(=O)NC(C)c2ccc(-n3ccnc3)cc2)c(OC)c1 (stereo not given)	n	n	n	n	x	x
CC1=C(C(=O)OCCOc2ccccc2)C(c2ccsc2)NC(=O)N1C (stereo not given)	n	-6.5	n	n	50%	n
CC1CCN(C(=O)c2ccc3c(c2NCCO)C(=O)c2ccccc2C3=O)CC1	n	-6.3	n	n	50%	2.3
O=C(NCCn1cccn1)c1ccc(OC2CCN(CCc3ccccc3)CC2)cc1	n	n	n	n	x	x
COc1ccc(OC)c(Nc2nc(N)c([N+](=O)[O-])c(NCc3ccccc3)n2)c1	n	-5	n	n	n	n
O=C(COc1ccc(Br)cc1F)Nc1nnc(C2CC2)s1	n	x	x	x	x	x
COc1ccc(CN=C(Nc2ccccc2)SC2CC(=O)N(C)C2=O)cc1 (stereo not given)	n	-5.5	n	n	n	n
Cc1ccc(NC(=O)CN(C)S(=O)(=O)c2ccc(Br)s2)cc1F	n	n	n	n	x	x
O=C(N/C(=C\c1ccc(Cl)cc1)C(=O)N1CCCCC1)c1ccco1	n	n	n	n	x	x
CCN(CC(=O)Nc1c(F)cccc1F)C(=O)c1ccc(N2CCOCC2)c([N+](=O)[O-])c1	n	n	n	n	x	x
CCOc1ccc(Nc2nc(N)c3ccccc3n2)cc1	n	-5.8	n	n	48%	n
NC(=O)CCCn1c(C(=O)c2cc(Cl)c(N)c(Cl)c2)c2ccc([N+](=O)[O-])cc2[n+]1[O-]	n	-8.8	n	n	17%	n
O=C(CN(Cc1ccco1)Cc1cccs1)N1CCN(S(=O)(=O)c2cccc(F)c2)CC1	n	x	x	x	x	x
CC1=NN(C(=O)c2ccc(Cn3nc(C)c(Br)c3C)cc2)C(O)(C(F)(F)F)C1 (stereo not given)	n	-8.15	n	n	25.9%	n
COc1ccc(CC(=O)N2CCc3cc(OC)c(OC)cc3C2C)c(OC)c1 (stereo not given)	n	-12	n	n	n	n
COc1ccc(CNC(=O)/C(C#N)=C2\N=C(NC(=O)c3cccs3)c3ccccc32)cc1	n	n	n	n	x	x
CCOC(=O)c1ccc(CC2S/C(=C(\C#N)C(C)=O)NC2=O)cc1 (stereo not given)	n	n	n	n	x	x
Cc1ccc[n+](CC(=O)c2ccc(Br)cc2)c1C	n	-9.7	n	n	39%	n
COc1ccc(NC(=O)CC2Nc3cccc4cccc(c34)NC2=O)cc1 (stereo not given)	n	n	n	n	x	x
O=C1CC(=O)C(n2cncn2)C(c2ccc(Cl)cc2Cl)C1 (stereo not given)	n	n	n	n	x	x
COc1ccc(NC(=O)CCN2C(=O)c3cccc([N+](=O)[O-])c3C2=O)cc1	n	-11	n	n	n	n
CN(C)CCCn1c(=O)n(C2CCCCC2)c(=O)c2c3c(sc21)CCCCC3	n	-8	n	n	36%	n
COc1ccc(C(=O)CSc2nc(C)cc(=O)[nH]2)cc1	n	-5.6	n	n	n	n
O=C(c1cccc(OC2CCN(Cc3ccc(F)cc3Cl)CC2)c1)N1CCCC1	n	-5.4	n	n	36%	n
COCC(=O)NC1CCN(S(=O)(=O)c2cccc(C(C)=O)c2)CC1	n	-5.1	n	n	n	n
